Shown are actives, neighbours in structure and some others; about 2.2% of the full set was active somewhere.
Mito fusion act: inhibitors of mitochondrial division or activators of mitochondrial fusion | S. cerevisiae fusion-defective mutant growth rescue, CellTiterGlo 48 h | Potency, µM (titrated, usually from 46.1 µM), for the others: at the top dose growth rescue (activation), actives largely listed as activators | 320,000 compounds, 0.23% hits | AID 485298; further: % of control where 0% means no effect; nearly all actives have a fitted effect of over 45% in size
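Growth-rescue viability read-out: after 48 h at the non-permissive 37C in glycerol/ethanol YPEG, yeast mitochondrial fusion mutants are measured by CellTiterGlo luminescence; compounds (23 nl pinned per well) restoring growth score as division inhibitors or fusion activators.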
Abeta yeast res: restores growth of yeast expressing A-beta42 peptide; yeast expressing A-beta42, growth rescue, OD600, 48 h; response scale: 0% DMSO, 100% iron-clioquinol control; Potency, µM (titrated, usually from 46.1 µM), most hits filed as activators; 410,000 compounds, 0.063% hits; further: nearly all actives have a fitted effect of over 55% in size
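Growth rescue measured by 600 nm absorbance after 48 h yeast culture at 30 C with compound. Values normalized between DMSO and an equimolar ferric chloride plus clioquinol control.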
TDP43 rescue: inhibitors of TDP-43 toxicity in yeast. AID 652104. 410,000 compounds, 1.8% hits. TDP-43 expressing yeast growth rescue, BacTiter-Glo, 24 h. Potency, µM (titrated, usually from 46.1 µM), inactives show at the top dose growth rescue (activation), usual class: activators; further: % of control where 0% means no effect; nearly all actives have a fitted effect of over 50% in size
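Yeast expressing TDP-43 (pregrown in raffinose, seeded at OD600=0.02 in galactose medium) exposed to compounds 24 hr at 30 deg C. Growth read by BacTiter-Glo luminescence; rescue of toxicity appears as increased signal.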
FUS yeast rescue: FUS proteinopathy suppression in yeast. S. cerevisiae FUS-expressing, growth rescue, OD600, 24 h. Potency, µM (series often up to 76.6 µM), usual class: activators. 390,000 compounds, 0.24% hits. AID 1347120;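 further: plate controls were DMSO vehicle for no effect and reference control for full effect; nearly all actives have a fitted effect of over 55% in size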
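Cultures pregrown in 2.5% raffinose medium are shifted to minimal medium containing 2% galactose to express toxic FUS. Compounds are tested at several concentrations. After 24hr at 30C, growth is quantified at 600 nm absorbance.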
aSyn rescue: rescues yeast growth from alpha-synuclein toxicity; Potency, µM (top dose mostly 46.1 µM), for inactives: at the top dose growth rescue (activation), hits mostly activators; 370,000 compounds, 0.14% hits; Yeast expressing alpha-synuclein, growth rescue, BacTiter-Glo, 24 h; AID 652106; further: % of control where 0% means no effect; nearly all actives have a fitted effect of over 65% in size
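Rescue of yeast growth: cells expressing toxic alpha-synuclein, induced in galactose at OD600 0.02, incubated with compound 24 h at 30 C. ATP luminescence quantified growth; inhibitors of toxicity appear as activators.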
Numbers without * were called inactive; i = inactive; u = inconclusive; x = no result shown; ! = a repeat was not active; [ ] = remark or other dose. The call rests on the fitted dose curve; in most records, active means well fitted curve in the direction sought with a large enough effect; inconclusive means small, poorly fitted or top-dose-only effect, or another doubt; inactive means no such curve, though single readings can be large; an effect the other way counts as inactive or inconclusive. Potency means the concentration at half of the fitted maximal effect.

SMILES | Mito fusion act | Abeta yeast res | TDP43 rescue | FUS yeast rescue | aSyn rescue
Cn1ncc(Cl)c1C(=O)NC1C2CC3CC(C2)CC1C3 (stereo not given) | 5% | i | u | i | 8%
Cc1cc(O)c(C(c2cccc(F)c2)N2CCC(C)CC2)c(=O)n1Cc1ccco1 (stereo not given) | x | i | 6% | i | x
COc1ccc(NC(=O)CSCc2cnn(-c3ccccc3)c2-n2cccc2)cc1 | x | i | 16µM* | u | x
CCNC(=O)n1nccc1C(C)Oc1ccccc1 (stereo not given) | 1% | i | 11µM* | i | 1%
O=C(Nc1ccno1)Nc1ccc(Cl)cc1Cl | 9% | i | 14µM* | i | -12%
Cc1ccc2oc(-c3ccc(C)c(NC(=O)COc4ccc(Cl)cc4)c3)nc2c1 | x | x | x | x | -4%
CC(=O)Nc1ccc(C(=O)OCc2ccccc2Cl)cc1 | 16% | i | 20µM* | i | -25%
Cn1ccc2c(-c3ccc(C(=O)O)cc3)cc3c(c21)C1CCC3O1 (stereo not given) | x | i | 22µM* | i | 3%
CCN(CC)C(=S)SCC(=O)Nc1cccc(C(F)(F)F)c1 | x | i | 13µM* | i | 11%
Clc1ccc(-c2noc3ncnc(NC4CCCCC4)c23)cc1 | x | i | 35µM* | i | x
O=c1c2sccc2n(Cc2cc(=O)n3ccccc3n2)c(=O)n1-c1cc(F)ccc1F | x | i | 18% | i | x
O=C(Nc1ccc2c(c1)OCCO2)C(c1cc2ccccc2o1)N1CCC(Cc2ccccc2)CC1 (stereo not given) | x | i | 12% | 16µM* | -14%
COc1ccccc1CC(=O)Nc1ccc2nc(Nc3cccc(C(F)(F)F)c3)cc(C)c2c1 | x | i | 13µM* | u | x
O=C(Cn1c(=O)n2nc(-c3cccc(F)c3)nc2c2ccccc21)N1CCN(c2ccc(F)cc2)CC1 | x | i | 9% | i | x
COc1ccccc1CC(=O)Nc1nc(-c2ccc(F)c(F)c2)cs1 | 0% | i | 18µM* | i | -7%
CC1CCN(c2cc(N)c(Cl)cc2[N+](=O)[O-])CC1 | -8% | i | 18µM* | i | u
O=C(c1ccc2c(c1)N(Cc1ccc(F)cc1)C(=O)c1ccccc1S2(=O)=O)N1CCN(Cc2ccccc2)CC1 | x | i | -6% | i | x
COC(=O)[C@]12C[C@H](CC(=O)NCc3ccccc3)C(=O)N(Cc3ccc(Cl)cc3Cl)C1=C[C@H](C(C)C)O[C@@H]2C1CC1 | x | x | x | i | x
COc1ccc(-c2cnnn2-c2ccc(NC(=O)c3c(F)cccc3F)cc2)cc1 | x | i | 1% | i | x
O=[N+]([O-])c1ccc(/C=N/NC(=S)Nc2ccccc2F)o1 | 0% | i | 13µM* | i | 9%
COC(=O)[C@@]12CCCN1[C@H](c1ccc(-c3ccc(Cl)c(Cl)c3)c(OC)c1)[C@H]1C(=O)N(C)C(=O)[C@H]12 | x | i | u | 35µM* | -7%
Cc1ccccc1-c1nnc(C2CCN(S(=O)(=O)c3ccc(Cl)cc3)CC2)o1 | x | i | 13%[9.22 µM] | i | x
Brc1cccc[n+]1CCCC[n+]1ccccc1Br | x | x | x | x | 1%
C=C(C)COc1ccc(-c2nc(N)ncc2-c2ccc(Br)cc2)c(O)c1 | -35% | i | 20µM* | i | -43%
CCS(=O)(=O)c1ncc(Cl)c(C(=O)N2CCN(c3ccc(OC)cc3)CC2)n1 | x | i | 13µM* | i | x
SMILES | Mito fusion act | Abeta yeast res | TDP43 rescue | FUS yeast rescue | aSyn rescue
Fc1ccc(Nc2nnc(C(F)(F)F)s2)cc1 | -3% | i | 13µM* | i | -7%
O=C(CSc1cn(CC(=O)N2CCCC2)c2ccccc12)Nc1cc(C(F)(F)F)ccc1Cl | x | i | u | u | x
CCOc1ccc(S(=O)(=O)Nc2cccc(-c3ccc(OCC)nn3)c2)cc1 | x | i | 35µM* | i | x
Cc1nc(NC(=S)Nc2ccccc2)sc1C | -9% | 11µM* | u | i | -1%
COc1ccc(/C=N/NC(=O)c2ccc3c(c2)OCCO3)cc1[N+](=O)[O-] | -2% | i | -7% | x | -10%
N#Cc1c(NC(=O)c2cc3nc(-c4ccc(Br)cc4)cc(C(F)(F)F)n3n2)sc2c1CCCC2 | x | i | 22% | i | x
COc1c(Cl)cc(C(=O)O)cc1Cl | x | i | 35µM* | i | -9%
O=C(Nc1ccccc1C(=O)N1CCCCC1)c1nsc2ccccc12 | x | i | u | i | x
N#CCSc1nnc(COc2cccc3ccccc23)n1-c1ccccc1 | -3% | i | 20µM* | i | 0%
Cc1ccc(N2CC(NC(=O)C3CCCC3)CC2=O)cc1 (stereo not given) | x | i | 22% | i | x
COc1ccc(CCNC(=O)c2ccc3c(Cl)c4c(nc3c2)CCCC4)c(OC)c1 | x | i | 35µM* | i | x
COc1ccc(Br)cc1CNC(=O)CCSCc1ccc(Cl)cc1 | x | i | -3% | i | x
N#C/C(=C\c1c(Cl)cccc1Cl)c1nc2ccccc2[nH]1 | 14% | i | 11µM* | i | -46%
CC(=O)O[C@H]1CC[C@@]2(C)C(CCC3C2CC[C@]2(C)OC(=O)CCC32)C1 (stereo not given in full) | 10% | i | 35µM* | i | 19%
COC(=O)C1=C(C)N(C(C)C)C(=O)C1(NC(=O)c1ccccc1OC)C(F)(F)F (stereo not given) | x | i | u | i | x
COc1ccc(Cl)cc1S(=O)(=O)N1CCN(Cc2cccc(F)c2)CC1 | -1% | i | 18% | i | x
Fc1c(-c2ccc3ncnc(NCc4cccs4)c3c2)ccc2c1OCO2 | x | x | x | i | x
CCc1cccc(NC(=O)CSc2nncn3c2cc2sccc23)c1 | x | i | 12% | i | x
CC(C(=O)O)(C1CCCCC1)C1(O)CCCCC1 (stereo not given) | x | i | u | i | 0%
O=C(CSc1ccc2nnc(-c3cccs3)n2n1)N1CCCC1 | 2% | i | -22% | i | 3%
CNC(=O)c1cccnc1Nc1cccc(C(F)(F)F)c1 | u | i | 18µM* | i | -15%
O=C(Nc1ccccc1)c1cc(C2CCCN(C(=O)OCc3ccccc3)C2)on1 (stereo not given) | x | i | 35µM* | i | 1%
NS(=O)(=O)c1ccc(CCNC(=O)Cn2c(-c3cccs3)cc3ccccc32)cc1 | x | i | -4% | i | x
CCN1CCN(CCCNC(=O)Cn2nc(C)n3c(cc4cc(C)ccc43)c2=O)CC1 | x | i | 5% | i | x
O=C(NC(=S)NC1CCCCCC1)c1cncc(Br)c1 | 7% | u | 16µM* | x | -14%
Cc1ccccc1N1C(=O)CC(N2CCC(C(N)=O)CC2)C1=O (stereo not given) | -14% | i | 16µM* | i | -89%

Screening results as filed in PubChem.
